Data reported in the supplement of paper PMC10849652.
Of roughly 7,900 targets only a part is listed; those with a hit were picked by preference. About 0.6% of all pairs of compound and target were hits. Values without a mark were called inactive.

Tests used:
Assay in all cases: log2 fold change, soluble protein after heating vs DMSO (PISA); higher = thermal stabilisation; K562 cells, 10 uM, 30 min; active = over 0.2 and 3.5 SD of the protein, either way, in both replicates (recomputed)
[1] = compound: COC1=CC=C(C=C1)CN2C=CC3=C2C=C(C=C3)C(=O)NO
Procedure, shortened: (§1)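 Aliquots of K562 cells (2×10^6 cells/mL) treated with 10 μM compound for 30 min were heated for 3 min over 48°C-58°C. After pooling and extraction in PBS with 0.5% NP-40 at 4°C, soluble protein from a 21,000xg, 90 min spin was quantified by TMTpro 16plex LC-MS/MS with channel sums equalised. Thermal stability is expressed against control samples, from duplicates, as a log2 fold change.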

filanesib = compound: CON(C)C(=O)N1N=C(c2cc(F)ccc2F)S[C@@]1(CCCN)c1ccccc1 [filanesib]
Procedure, shortened: as §1

zotarolimus = compound: CO[C@H]1C[C@@H]2CC[C@@H](C)[C@@](O)(O2)C(=O)C(=O)N2CCCC[C@H]2C(=O)O[C@H]([C@H](C)C[C@@H]2CC[C@H](n3cnnn3)[C@H](OC)C2)CC(=O)[C@H](C)/C=C(\C)[C@@H](O)[C@@H](OC)C(=O)[C@H](C)C[C@H](C)/C=C/C=C/C=C/1C [zotarolimus]
Procedure, shortened: as §1

idasanutlin = compound: COc1cc(C(=O)O)ccc1NC(=O)[C@@H]1N[C@@H](CC(C)(C)C)[C@](C#N)(c2ccc(Cl)cc2F)[C@H]1c1cccc(Cl)c1F [idasanutlin]
Procedure, shortened: as §1

alisertib = compound: COc1cc(Nc2ncc3c(n2)-c2ccc(Cl)cc2C(c2c(F)cccc2OC)=NC3)ccc1C(=O)O [alisertib]
Procedure, shortened: as §1

[2] = compound: COc1cc2nc(-c3cc(F)ccc3O)nc(N[C@@H]3CNC[C@H]3C(C)(C)O)c2cc1OC
Procedure, shortened: as §1

gefitinib = compound: COc1cc2ncnc(Nc3ccc(F)c(Cl)c3)c2cc1OCCCN1CCOCC1 [gefitinib]
Procedure, shortened: as §1

[3] = compound: COc1cccc2cc(-c3nc([C@H]4CC[C@H](C(=O)O)CC4)n4ncnc(N)c34)[nH]c12
Procedure, shortened: as §1

lapatinib = compound: CS(=O)(=O)CCNCc1ccc(-c2ccc3ncnc(Nc4ccc(OCc5cccc(F)c5)c(Cl)c4)c3c2)o1 [lapatinib]
Procedure, shortened: as §1

pictilisib = compound: CS(=O)(=O)N1CCN(Cc2cc3nc(-c4cccc5[nH]ncc45)nc(N4CCOCC4)c3s2)CC1 [pictilisib]
Procedure, shortened: as §1

UniProt Q9NW08, sequence (Q9NW08 whole entry, looked up): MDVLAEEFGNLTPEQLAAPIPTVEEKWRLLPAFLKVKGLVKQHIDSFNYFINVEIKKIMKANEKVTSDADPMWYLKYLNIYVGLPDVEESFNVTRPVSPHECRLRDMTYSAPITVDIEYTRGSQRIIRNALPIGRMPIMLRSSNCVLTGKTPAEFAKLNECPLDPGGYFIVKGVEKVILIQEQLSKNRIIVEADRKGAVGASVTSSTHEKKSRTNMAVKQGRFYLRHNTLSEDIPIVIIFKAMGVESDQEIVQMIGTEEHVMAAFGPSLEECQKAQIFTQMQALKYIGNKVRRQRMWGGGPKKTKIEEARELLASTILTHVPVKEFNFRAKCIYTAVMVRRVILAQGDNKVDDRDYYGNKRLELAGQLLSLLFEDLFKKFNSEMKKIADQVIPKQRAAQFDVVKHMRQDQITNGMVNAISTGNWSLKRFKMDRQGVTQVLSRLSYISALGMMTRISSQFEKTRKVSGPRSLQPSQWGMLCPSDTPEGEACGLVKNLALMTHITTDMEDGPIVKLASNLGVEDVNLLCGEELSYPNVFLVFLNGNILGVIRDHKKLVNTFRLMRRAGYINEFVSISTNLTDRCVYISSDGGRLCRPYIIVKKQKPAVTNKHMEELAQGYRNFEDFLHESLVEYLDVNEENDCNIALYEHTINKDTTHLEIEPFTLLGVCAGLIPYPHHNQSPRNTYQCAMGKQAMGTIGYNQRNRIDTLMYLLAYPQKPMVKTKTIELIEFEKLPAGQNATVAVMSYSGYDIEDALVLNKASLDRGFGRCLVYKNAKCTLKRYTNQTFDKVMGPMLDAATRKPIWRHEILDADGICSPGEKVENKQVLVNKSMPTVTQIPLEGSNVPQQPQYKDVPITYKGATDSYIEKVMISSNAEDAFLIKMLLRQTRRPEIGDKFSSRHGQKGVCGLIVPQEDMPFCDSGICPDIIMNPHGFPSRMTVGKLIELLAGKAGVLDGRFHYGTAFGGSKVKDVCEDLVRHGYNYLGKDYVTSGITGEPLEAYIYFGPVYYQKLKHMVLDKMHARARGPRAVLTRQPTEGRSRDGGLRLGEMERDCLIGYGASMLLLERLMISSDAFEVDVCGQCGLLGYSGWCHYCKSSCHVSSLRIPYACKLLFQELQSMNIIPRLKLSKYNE
UniProt P31323, sequence (P31323 whole entry, looked up): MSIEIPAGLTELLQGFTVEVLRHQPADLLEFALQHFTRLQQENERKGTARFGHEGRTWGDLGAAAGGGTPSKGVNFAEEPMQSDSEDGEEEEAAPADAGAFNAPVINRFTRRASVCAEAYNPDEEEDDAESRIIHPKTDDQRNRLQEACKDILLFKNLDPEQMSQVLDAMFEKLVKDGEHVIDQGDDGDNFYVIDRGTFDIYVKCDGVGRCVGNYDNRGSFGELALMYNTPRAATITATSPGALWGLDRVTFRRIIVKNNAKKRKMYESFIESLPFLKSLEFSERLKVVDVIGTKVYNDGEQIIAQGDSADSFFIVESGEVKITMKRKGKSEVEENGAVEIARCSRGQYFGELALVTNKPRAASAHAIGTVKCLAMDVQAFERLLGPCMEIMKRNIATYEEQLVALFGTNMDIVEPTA
UniProt O00625, sequence (O00625 whole entry, looked up): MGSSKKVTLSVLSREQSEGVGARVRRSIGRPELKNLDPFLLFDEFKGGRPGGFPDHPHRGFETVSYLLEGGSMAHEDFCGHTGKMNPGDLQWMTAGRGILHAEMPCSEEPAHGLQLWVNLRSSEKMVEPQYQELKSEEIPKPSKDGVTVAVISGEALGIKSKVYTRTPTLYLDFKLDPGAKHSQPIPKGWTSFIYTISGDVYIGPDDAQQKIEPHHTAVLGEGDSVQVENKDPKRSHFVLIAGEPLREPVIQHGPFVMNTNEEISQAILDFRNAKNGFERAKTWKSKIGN
UniProt P62191, sequence (P62191 whole entry, looked up): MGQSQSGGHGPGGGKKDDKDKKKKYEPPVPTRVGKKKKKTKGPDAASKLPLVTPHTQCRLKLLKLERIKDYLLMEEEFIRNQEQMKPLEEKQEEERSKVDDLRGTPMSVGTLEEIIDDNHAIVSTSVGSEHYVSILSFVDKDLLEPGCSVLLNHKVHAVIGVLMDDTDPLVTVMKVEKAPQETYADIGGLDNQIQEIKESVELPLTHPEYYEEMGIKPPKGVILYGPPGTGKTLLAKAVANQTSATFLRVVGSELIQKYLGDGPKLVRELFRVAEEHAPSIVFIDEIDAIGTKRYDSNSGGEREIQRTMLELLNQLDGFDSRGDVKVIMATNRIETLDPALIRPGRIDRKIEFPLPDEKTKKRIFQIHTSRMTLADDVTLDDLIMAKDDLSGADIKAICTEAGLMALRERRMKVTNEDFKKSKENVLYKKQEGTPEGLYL
UniProt Q13362, sequence (Q13362 whole entry, looked up): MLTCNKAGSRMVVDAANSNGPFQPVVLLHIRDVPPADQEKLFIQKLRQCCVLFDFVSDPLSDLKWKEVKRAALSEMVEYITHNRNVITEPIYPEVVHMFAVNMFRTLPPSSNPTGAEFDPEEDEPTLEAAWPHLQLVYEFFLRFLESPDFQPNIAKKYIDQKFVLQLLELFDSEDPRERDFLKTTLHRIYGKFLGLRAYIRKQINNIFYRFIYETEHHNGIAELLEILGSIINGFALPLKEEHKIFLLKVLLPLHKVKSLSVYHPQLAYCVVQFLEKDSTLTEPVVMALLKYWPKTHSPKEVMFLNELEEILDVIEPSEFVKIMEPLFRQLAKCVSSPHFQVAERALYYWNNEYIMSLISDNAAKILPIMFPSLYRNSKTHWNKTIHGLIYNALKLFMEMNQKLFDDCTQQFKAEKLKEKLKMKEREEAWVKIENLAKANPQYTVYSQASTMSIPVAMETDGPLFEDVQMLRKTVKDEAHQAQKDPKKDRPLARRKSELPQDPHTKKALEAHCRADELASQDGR
UniProt Q15004, sequence (Q15004 whole entry, looked up): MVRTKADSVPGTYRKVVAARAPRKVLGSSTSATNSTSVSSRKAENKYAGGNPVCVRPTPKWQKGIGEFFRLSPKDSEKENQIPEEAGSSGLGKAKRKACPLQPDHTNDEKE
UniProt Q5H8A4, sequence (Q5H8A4 whole entry, looked up): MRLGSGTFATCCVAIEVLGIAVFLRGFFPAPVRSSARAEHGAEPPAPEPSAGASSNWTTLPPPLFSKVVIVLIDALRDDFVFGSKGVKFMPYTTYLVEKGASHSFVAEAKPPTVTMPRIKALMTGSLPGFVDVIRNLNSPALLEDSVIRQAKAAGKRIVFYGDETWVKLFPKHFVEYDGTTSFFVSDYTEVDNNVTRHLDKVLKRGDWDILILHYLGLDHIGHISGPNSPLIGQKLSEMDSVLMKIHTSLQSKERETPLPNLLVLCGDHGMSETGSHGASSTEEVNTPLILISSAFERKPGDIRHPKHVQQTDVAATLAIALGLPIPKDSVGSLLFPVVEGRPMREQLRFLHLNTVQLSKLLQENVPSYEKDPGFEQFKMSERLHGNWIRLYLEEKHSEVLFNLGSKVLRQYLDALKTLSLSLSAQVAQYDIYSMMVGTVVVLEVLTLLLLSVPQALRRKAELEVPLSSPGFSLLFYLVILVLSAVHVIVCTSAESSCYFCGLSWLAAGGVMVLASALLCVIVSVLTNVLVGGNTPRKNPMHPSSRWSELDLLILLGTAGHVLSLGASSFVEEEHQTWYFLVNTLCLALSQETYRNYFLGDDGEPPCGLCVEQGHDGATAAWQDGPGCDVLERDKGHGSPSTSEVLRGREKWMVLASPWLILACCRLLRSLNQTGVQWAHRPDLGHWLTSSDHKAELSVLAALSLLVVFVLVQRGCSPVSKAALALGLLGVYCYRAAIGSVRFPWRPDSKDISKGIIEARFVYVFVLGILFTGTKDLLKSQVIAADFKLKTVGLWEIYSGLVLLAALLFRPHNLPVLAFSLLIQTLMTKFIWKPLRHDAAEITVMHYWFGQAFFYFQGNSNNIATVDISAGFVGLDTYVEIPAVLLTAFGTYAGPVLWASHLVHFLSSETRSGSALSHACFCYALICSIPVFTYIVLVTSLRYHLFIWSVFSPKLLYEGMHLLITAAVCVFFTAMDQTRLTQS
UniProt Q8WUK0, sequence (Q8WUK0 whole entry, looked up): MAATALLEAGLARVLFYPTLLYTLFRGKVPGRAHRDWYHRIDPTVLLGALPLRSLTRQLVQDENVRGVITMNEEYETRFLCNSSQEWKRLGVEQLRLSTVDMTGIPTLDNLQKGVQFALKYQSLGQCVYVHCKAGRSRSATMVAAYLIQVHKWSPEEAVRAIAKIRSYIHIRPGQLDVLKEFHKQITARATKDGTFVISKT
UniProt Q02156, sequence (Q02156 whole entry, looked up): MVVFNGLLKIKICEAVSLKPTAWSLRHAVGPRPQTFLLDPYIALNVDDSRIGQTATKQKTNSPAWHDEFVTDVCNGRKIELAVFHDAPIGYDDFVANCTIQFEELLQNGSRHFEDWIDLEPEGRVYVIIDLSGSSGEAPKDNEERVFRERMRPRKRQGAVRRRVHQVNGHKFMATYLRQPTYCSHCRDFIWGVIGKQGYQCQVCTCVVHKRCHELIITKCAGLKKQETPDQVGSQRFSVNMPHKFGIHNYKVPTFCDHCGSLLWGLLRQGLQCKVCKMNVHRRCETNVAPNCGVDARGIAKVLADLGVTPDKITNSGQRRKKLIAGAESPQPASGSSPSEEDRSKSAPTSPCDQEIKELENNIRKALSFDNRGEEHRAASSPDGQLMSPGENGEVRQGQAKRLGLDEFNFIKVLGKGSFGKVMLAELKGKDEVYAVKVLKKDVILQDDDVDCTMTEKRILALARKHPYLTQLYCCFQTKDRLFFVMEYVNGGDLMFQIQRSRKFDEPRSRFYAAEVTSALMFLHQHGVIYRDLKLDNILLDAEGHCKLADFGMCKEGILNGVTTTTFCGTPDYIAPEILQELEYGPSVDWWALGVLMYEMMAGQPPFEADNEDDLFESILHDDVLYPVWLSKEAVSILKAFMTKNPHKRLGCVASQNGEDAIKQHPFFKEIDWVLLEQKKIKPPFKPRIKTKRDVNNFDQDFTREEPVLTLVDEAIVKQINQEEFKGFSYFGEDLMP
UniProt Q7RTV0, sequence (Q7RTV0 whole entry, looked up): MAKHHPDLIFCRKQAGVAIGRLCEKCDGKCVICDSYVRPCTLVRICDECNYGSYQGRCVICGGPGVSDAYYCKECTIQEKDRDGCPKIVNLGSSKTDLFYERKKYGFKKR

| Target | log2 fold change [1] | log2 fold change (filanesib) | log2 fold change (zotarolimus) | log2 fold change (idasanutlin) | log2 fold change (alisertib) | log2 fold change [2] | log2 fold change (gefitinib) | log2 fold change [3] | log2 fold change (lapatinib) | log2 fold change (pictilisib) |
| --- | --- | --- | --- | --- | --- | --- | --- | --- | --- | --- |
| PIK3C3 (UniProt Q8NEB9) | 0.049 | 0.221 | 0.016 | -0.055 | 0.011 | 0.172 | 0.062 | 0.007 | 0.021 | 0.094 |
| PTP4A2 (UniProt Q12974) | 0.078 | -0.062 | -0.022 | -0.079 | -0.055 | 0.033 | -0.007 | -0.11 | -0.078 |  |
| PSME4 (UniProt Q14997) | -0.023 | -0.091 | 0.005 | -0.123 | -0.045 | -0.03 | -0.071 | 0.037 | 0.044 | -0.045 |
| PSMB6 (UniProt P28072) | -0.055 | 0.075 | -0.018 | 0.044 | -0.062 | -0.014 | -0.027 | 0.018 | 0.035 | -0.017 |
| PCTP (UniProt Q9UKL6) | -0.007 | -0.175 | -0.066 | 0.029 | -0.081 | -0.239 (active) | -0.024 | -0.031 | 0.052 | 0.392 (active) |
| PRKAR2B (UniProt P31323) | -0.032 | 0.06 | 0.153 | 0.05 | -0.007 | -0.63 (active) | -0.026 | -0.024 | 0.048 | -0.056 |
| PYGB (UniProt P11216) | -0.024 | 0.035 | -0.023 | -0.013 | -0.019 | 0.237 (active) | -0.037 | 0.028 | -0.223 | -0.164 |
| PPP2R5C isoform 5 (UniProt Q13362) | 0.022 | -0.126 | 0.031 | -0.137 | -0.11 | 0.082 | -0.018 | -0.012 | 0 | 0.111 |
| PIR (UniProt O00625) | -0.338 (active) | 0.015 | 0.011 | 0.033 | -0.038 | 0.085 | 0.061 | 0.011 | 0.018 | 0.077 |
| QRSL1 (UniProt Q9H0R6) | -0.01 | -0.087 | -0.028 | -0.128 | 0.022 | -0.005 | -0.007 | 0.017 | 0.003 | 0.06 |
| POLA1 (UniProt P09884) | 0.053 | -0.023 | 0.008 | 0.003 | -0.053 | 0.016 | 0.015 | -0.008 | -0.005 | 0.033 |
| PRCP (UniProt P42785) | 0.009 | -0.038 | -0.007 | -0.055 | -0.013 | -0.074 | 0.029 | 0.065 | -0.014 | 0.019 |
| PRKCE (UniProt Q02156) | -0.024 | -0.082 | 0 | -0.085 | -0.078 | 0.012 | 0.029 | -0.104 | 0.025 | 0.099 |
| PDPK1 (UniProt O15530) | -0.015 | -0.097 | 0.04 | -0.048 | -0.017 | 0.011 | -0.028 | 0.01 | -0.058 | -0.179 |
| PHF5A (UniProt Q7RTV0) | 0.014 | 0.087 | -0.024 | 0.056 | -0.033 | 0.067 | 0.003 | 0.026 | -0.051 | 0.071 |
| PARG (UniProt Q86W56) | 0.065 | -0.057 | 0.048 | -0.093 | -0.114 | 0.013 | 0.023 | 0.094 | 0.013 | -0.023 |
| PCLAF (UniProt Q15004) | -0.115 | 0.158 | -0.172 | 0.066 | -0.035 | -0.018 | -0.057 | -0.162 | 0.033 | -0.015 |
| PPP2R5E (UniProt Q16537) | -0.044 | -0.056 | -0.009 | -0.191 | -0.024 | 0.205 | 0.002 | 0.033 | -0.024 | -0.118 |
| PSMC1 (UniProt P62191) | -0.062 | 0.03 | -0.013 | 0.009 | -0.049 | -0.018 | -0.05 | -0.015 | 0.054 | -0.006 |
| PSMA3 (UniProt P25788) | 0.015 | 0.034 | 0.044 | 0.019 | -0.04 | -0.079 | -0.025 | -0.003 | 0.062 | -0.053 |
| PDCD4 (UniProt Q53EL6) | 0.055 | -0.153 | 0.251 | -0.161 | -0.025 | 0.018 | 0.057 | 0.16 | 0.032 | 0.083 |
| PTPMT1 (UniProt Q8WUK0) | -0.084 | -0.26 | -0.027 | -0.002 | 0.006 | -0.327 (active) | -0.021 | 0.034 | -0.064 | 0.02 |
| PIK3CB (UniProt P42338) | 0.063 | 0.007 | 0.042 | -0.041 | 0.003 | 0.02 | 0.048 | 0.01 | 0.001 | 0.258 (active) |
| PGK2 (UniProt P07205) | 0.016 | -0.003 | -0.029 | 0.001 | 0.08 | 0.14 | 0.068 | 0.001 | -0.093 | 0.041 |
| POMK (UniProt Q9H5K3) | -0.025 | -0.019 | -0.101 | -0.017 | 0.077 | -0.037 | -0.02 | 0.04 | 0.067 | 0.077 |
| PTGES3 (UniProt Q15185) | 0.23 | -0.091 | 0.055 | 0.004 | 0.016 | -0.044 | 0.044 | -0.038 | 0.007 | 0.027 |
| POLR3B (UniProt Q9NW08) | 0.026 | 0.065 | 0.075 | 0.008 | -0.086 | 0.08 | 0.105 | -0.135 | 0.008 | -0.019 |
| PIGG (UniProt Q5H8A4) | -0.01 | -0.062 | 0.073 | 0.019 | -0.048 | 0.098 | -0.122 | 0.049 | 0.046 | 0.017 |
| PML (UniProt P29590) | -0.043 | 0.014 | 0.041 | 0.003 | -0.022 | -0.026 | -0.015 | -0.081 | 0.024 | 0.119 |
| PUM1 isoform 3 (UniProt Q14671) | -0.003 | 0.007 | -0.023 | 0.006 | -0.039 | -0.025 | 0.025 | -0.002 | 0.004 | -0.012 |
